This passage reports Potency results from PubChem BioAssay (NCATS).

Inconclusive results are not listed. Active and inactive are the calls of the source. The call rests on the fitted dose curve; in most records, active means well fitted inhibition curve with a large enough effect; inconclusive means small, poorly fitted or top-dose-only effect; inactive means flat fitted curve, though single readings scatter.

What all share (test): qHTS profiling for inhibitors of Plasmodium falciparum proliferation (AID 504749); further: nearly all actives have a fitted effect of over 60% in size
What all share (conditions): P. falciparum in erythrocytes, SYBR Green DNA, 72 h; series mostly up to 28.7 µM
A general note: Quantitative high-throughput screening tests each substance at several concentrations.

One test relates to 7G8. A digest of the protocol:
(§1)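 Three-day growth assay of blood-stage parasites in erythrocytes (0.3% parasitemia, 2.5% hematocrit) at 37 C, 5% CO2, quantified by SYBR Green DNA staining after overnight detergent lysis.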

A further test deals with ATS95. A digest of the protocol: as §1
The test system of another test is CP201. A digest of the protocol:
as §1

Another test deals with CP203. In a few lines: as §1
The subject of the next test is CP250. In a few lines:
as §1

The subject of another test is CP256. In a few lines:
as §1

Another test has as its system CP262. A digest of the protocol:
as §1

The next test deals with CP265. A digest of the protocol: as §1
The subject of a further test is CP269. A digest of the protocol: as §1
The next test deals with CP315. In a few lines:
as §1

In another test the test system is CP325. In a few lines: as §1
A further test deals with CP329. A digest of the protocol: as §1
For a further test, the system named is DIV30. A digest of the protocol:
as §1

A further test deals with ECU. In a few lines:
as §1

A further test concerns N140. In a few lines: as §1
The test system of another test is PAD. In a few lines: as §1
For the next test, the system named is PC15. A digest of the protocol: as §1
The next test relates to SC27B. A digest of the protocol: as §1
The subject of another test is TAB113. In a few lines:
as §1

For another test, the system named is TAB165. A digest of the protocol: as §1
Potency means the concentration at half of the fitted maximal effect.

`CCC(C(=O)O)C1OC(C(C)C(O)C(C)C(=O)C(CC)C2OC3(C=CC(O)C4(CCC(C)(C5CCC(O)(CC)C(C)O5)O4)O3)C(C)CC2C)C(C)CC1C` (stereo not given): the Potency in the test with 7G8 is 79.4 nM (active); in the test with ATS95, 178 nM (active); in the test with CP201, 95.3 nM (active); with CP203 it was 37.9 nM (active); in the test with CP250, 199 nM (active); with CP256, 199 nM (active). Further, the Potency with CP262 was 536 nM (active); in the test with CP265, 224 nM (active); with CP269, 95.3 nM (active); with CP315 it was 33.8 nM (active); in the test with CP325 it was 84.9 nM (active); in the test on CP329, 95.3 nM (active). For the same compound, the Potency with DIV30 is 67.5 nM (active); in the test on ECU it was 178 nM (active); with N140 it was 141 nM (active); in the test on PAD, 224 nM (active); in the test on PC15 it was 158 nM (active); in the test on SC27B, 89.1 nM (active). Moreover, the results for the Potency with TAB113 and with TAB165 were 79.4 nM (active) and 158 nM (active), respectively.

With `CC(=O)OCC(=O)[C@@]1(O)CCC2C3C[C@H](C)C4=CC(=O)C=CC4(C)C3C(O)CC21C` (stereo not given in full), the Potency entry with 7G8, with ATS95, with CP201, in the test on CP203, in the test with CP250 and in the test with CP256 was “inactive” each time. The Potency result in the test with CP262, with CP265, in the test on CP269, in the test on CP315, in the test with CP325 and in the test with CP329 was “inactive” each time. Moreover, the Potency entry in the test with DIV30, with ECU, in the test with N140, in the test on PAD, in the test with PC15 and in the test on SC27B was “inactive” each time. The Potency result in the test with TAB113 and with TAB165 was “inactive” in each case.

As for `CC1(C)CC1C(=O)N/C(=C/CCCCSCC(N)C(=O)O)C(=O)O` (stereo not given), the Potency entry in the test on 7G8, in the test with ATS95, in the test with CP201, in the test on CP203, in the test on CP250 and in the test with CP256 was “inactive” throughout. In addition, the Potency entry with CP262, in the test on CP265, with CP269, in the test on CP315, in the test on CP325 and with CP329 was “inactive” throughout. The Potency entry with DIV30, in the test with ECU, in the test on N140, with PAD, with PC15 and in the test with SC27B was “inactive” each time. Further, the Potency result in the test on TAB113 and in the test with TAB165 was “inactive” in each case.

As to `O=c1ccn(C2OC(COP(=O)(O)OC3C(CO)OC(n4ccc(=O)[nH]c4=O)C3O)C(O)C2O)c(=O)[nH]1` (stereo not given), the Potency result in the test on 7G8, with ATS95, with CP201, with CP203, in the test on CP250 and in the test with CP256 was “inactive” throughout. Further, the Potency result in the test with CP262, in the test on CP265, in the test on CP269, with CP315, in the test with CP325 and in the test on CP329 was “inactive” each time. Further, the Potency entry with DIV30, with ECU, in the test on N140, in the test on PAD, with PC15 and in the test on SC27B was “inactive” each time. For the same compound, the Potency entry in the test on TAB113 and with TAB165 was “inactive” throughout.

As for `CC[C@@H]1/C=C(\C)C[C@H](C)C[C@H](OC)[C@H]2O[C@@](O)(C(=O)C(=O)N3CCCC[C@H]3C(=O)O[C@H](/C(C)=C/[C@@H]3CC[C@H](Cl)[C@H](OC)C3)[C@H](C)[C@@H](O)CC1=O)[C@H](C)C[C@@H]2OC`, the Potency result with 7G8, in the test with ATS95, with CP201, with CP203, in the test on CP250 and in the test with CP256 was “inactive” each time. The Potency result in the test on CP262, in the test on CP265, with CP269, with CP315, in the test on CP325 and with CP329 was “inactive” in each case. The Potency entry with DIV30, in the test with ECU, in the test with N140, in the test on PAD, in the test on PC15 and in the test on SC27B was “inactive” in each case. Also, the Potency result in the test on TAB113 and in the test with TAB165 was “inactive” throughout.

On to `CC(CCC(=O)O)C1CCC2C3C(=O)C[C@@H]4CC(=O)CC[C@@]4(C)C3CC(=O)[C@]12C` (stereo not given in full), for which the Potency result in the test with 7G8, with ATS95, in the test on CP201, with CP203, in the test with CP250 and in the test on CP256 was “inactive” in each case. Further, the Potency result in the test on CP262, with CP265, in the test with CP269, in the test on CP315, in the test with CP325 and with CP329 was “inactive” throughout. Besides, the Potency entry in the test with DIV30, in the test on ECU, in the test with N140, in the test with PAD, with PC15 and in the test with SC27B was “inactive” throughout. For the same compound, the Potency result with TAB113 and with TAB165 was “inactive” throughout.

For the compound `CC1(C(=O)O)CCC2(C)CCC3(C)C(=CC(=O)C4C5(C)CCC(O)C(C)(C)C5CCC43C)C2C1` (stereo not given), the Potency entry in the test with 7G8, in the test on ATS95, in the test with CP201, with CP203, in the test on CP250 and with CP256 was “inactive” in each case. Besides, the Potency result in the test on CP262, in the test on CP265, in the test with CP269, with CP315, with CP325 and with CP329 was “inactive” throughout. For the same compound, the Potency entry in the test with DIV30, in the test on ECU, in the test with N140, in the test on PAD, in the test on PC15 and in the test on SC27B was “inactive” each time. Further, the Potency entry with TAB113 and in the test on TAB165 was “inactive” each time.

For `CC(=O)OCC(=O)[C@@]1(O)CCC2C3CCC4=CC(=O)C=CC4(C)C3C(O)C[C@]21C` (stereo not given in full), the Potency entry in the test with 7G8, with ATS95, with CP201, in the test with CP203, in the test on CP250 and in the test on CP256 was “inactive” in each case. For the same compound, the Potency entry with CP262, in the test on CP265, with CP269, in the test with CP315, in the test on CP325 and in the test with CP329 was “inactive” throughout. The Potency entry in the test with DIV30, in the test on ECU, in the test on N140, with PAD, with PC15 and in the test with SC27B was “inactive” in each case. Moreover, the Potency result in the test on TAB113 and in the test on TAB165 was “inactive” each time.

In the case of `CCN(CC)CC(=O)Nc1c(C)cc(C)cc1C`, the Potency entry in the test on 7G8, in the test with ATS95, in the test with CP201, with CP203, in the test on CP250 and in the test with CP256 was “inactive” each time. Further, the Potency result in the test on CP262, in the test on CP265, in the test with CP269, in the test on CP315, in the test on CP325 and in the test with CP329 was “inactive” each time. Further, the Potency entry in the test on DIV30, in the test on ECU, with N140, with PAD, with PC15 and in the test with SC27B was “inactive” each time. The Potency entry in the test on TAB113 and in the test with TAB165 was “inactive” in each case.

Regarding `C=C(NCc1ccccc1)c1ccccc1O`, the Potency entry in the test on 7G8, in the test on ATS95, in the test with CP201, in the test with CP203, with CP250 and in the test on CP256 was “inactive” throughout. Further, the Potency entry with CP262, in the test with CP265, in the test on CP269, in the test with CP315, in the test with CP325 and in the test on CP329 was “inactive” each time. Moreover, the Potency entry in the test on DIV30, in the test on ECU, in the test with N140, in the test on PAD, with PC15 and in the test with SC27B was “inactive” each time. The Potency entry in the test with TAB113 and in the test on TAB165 was “inactive” each time.

Take `CO[C@H]1C[C@@H]2CC[C@@H](C)[C@@](O)(O2)C(=O)C(=O)N2CCCC[C@H]2C(=O)O[C@H]([C@H](C)C[C@@H]2CC[C@@H](O)[C@H](OC)C2)CC(=O)[C@H](C)/C=C(\C)[C@@H](O)[C@@H](OC)C(=O)[C@H](C)C[C@H](C)/C=C/C=C/C=C/1C`: the Potency was 1000 nM (active) with 7G8; 3980 nM (active) in the test with ATS95; 6010 nM (active) in the test with CP201; 1690 nM (active) in the test on CP203; 3550 nM (active) in the test on CP250; 4470 nM (active) in the test with CP256. The Potency in the test on CP262 is 4780 nM (active); with CP265, 3160 nM (active); in the test on CP269, 4260 nM (active); in the test with CP315, 4260 nM (active); in the test on CP325, 5360 nM (active); in the test on CP329 it was 4260 nM (active). Besides, the Potency was 1900 nM (active) in the test on DIV30; 2510 nM (active) in the test on ECU; 1580 nM (active) in the test on N140; 1000 nM (active) with PAD; 3980 nM (active) with PC15; 2510 nM (active) with SC27B. The Potency was 2510 nM (active) in the test on TAB113 and 1780 nM (active) in the test on TAB165.
